Measurements taken from ChEMBL document CHEMBL2218924, “A broad activity screen in support of a chemogenomic map for kinase signalling research and drug discovery” (Biochem J, 2013).

Tests used:
[1] = biological target: T1, Ephrin type-A receptor 3 (Homo sapiens) (UniProt P29320); settings: at 10 µM
T1 sequence (whole entry): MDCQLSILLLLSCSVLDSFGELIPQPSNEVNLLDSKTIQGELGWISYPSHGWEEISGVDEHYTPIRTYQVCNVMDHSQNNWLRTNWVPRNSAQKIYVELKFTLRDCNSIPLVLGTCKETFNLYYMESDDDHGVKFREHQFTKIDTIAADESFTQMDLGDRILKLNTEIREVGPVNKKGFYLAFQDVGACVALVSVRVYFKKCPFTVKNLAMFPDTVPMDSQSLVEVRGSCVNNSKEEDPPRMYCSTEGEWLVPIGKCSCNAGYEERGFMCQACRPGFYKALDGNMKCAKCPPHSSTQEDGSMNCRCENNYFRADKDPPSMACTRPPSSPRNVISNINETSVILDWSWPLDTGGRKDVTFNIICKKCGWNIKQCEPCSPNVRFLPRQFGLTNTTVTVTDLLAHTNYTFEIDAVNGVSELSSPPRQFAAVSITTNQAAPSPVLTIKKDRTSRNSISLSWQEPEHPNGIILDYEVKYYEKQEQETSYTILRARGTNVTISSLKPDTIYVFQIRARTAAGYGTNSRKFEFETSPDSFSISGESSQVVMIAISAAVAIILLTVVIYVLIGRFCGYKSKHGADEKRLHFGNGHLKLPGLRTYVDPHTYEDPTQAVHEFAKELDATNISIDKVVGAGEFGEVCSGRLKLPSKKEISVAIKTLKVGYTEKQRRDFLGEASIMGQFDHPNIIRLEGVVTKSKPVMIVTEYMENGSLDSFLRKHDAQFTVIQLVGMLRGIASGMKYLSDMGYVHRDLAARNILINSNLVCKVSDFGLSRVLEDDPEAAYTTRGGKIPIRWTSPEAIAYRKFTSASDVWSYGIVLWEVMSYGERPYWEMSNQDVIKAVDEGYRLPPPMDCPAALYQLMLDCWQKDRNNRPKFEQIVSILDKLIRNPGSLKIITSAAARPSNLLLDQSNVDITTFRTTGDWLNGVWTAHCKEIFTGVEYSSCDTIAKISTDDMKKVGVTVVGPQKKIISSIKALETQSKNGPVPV

[2] = biological target: Ephrin type-A receptor 4 (Homo sapiens) (UniProt P54764); settings: at 1 µM
[3] = biological target: Ephrin type-A receptor 4 (Homo sapiens) (UniProt P54764); settings: at 10 µM
[4] = biological target: Ephrin type-A receptor 5 (Homo sapiens) (UniProt P54756); settings: at 1 µM
[5] = biological target: Ephrin type-A receptor 5 (Homo sapiens) (UniProt P54756); settings: at 10 µM
[6] = biological target: Ephrin type-A receptor 7 (Homo sapiens) (UniProt Q15375); settings: at 1 µM
[7] = biological target: Ephrin type-A receptor 7 (Homo sapiens) (UniProt Q15375); settings: at 10 µM
[8] = biological target: T2, Ephrin type-A receptor 8 (Homo sapiens) (UniProt P29322); settings: at 1 µM
T2 sequence (whole entry): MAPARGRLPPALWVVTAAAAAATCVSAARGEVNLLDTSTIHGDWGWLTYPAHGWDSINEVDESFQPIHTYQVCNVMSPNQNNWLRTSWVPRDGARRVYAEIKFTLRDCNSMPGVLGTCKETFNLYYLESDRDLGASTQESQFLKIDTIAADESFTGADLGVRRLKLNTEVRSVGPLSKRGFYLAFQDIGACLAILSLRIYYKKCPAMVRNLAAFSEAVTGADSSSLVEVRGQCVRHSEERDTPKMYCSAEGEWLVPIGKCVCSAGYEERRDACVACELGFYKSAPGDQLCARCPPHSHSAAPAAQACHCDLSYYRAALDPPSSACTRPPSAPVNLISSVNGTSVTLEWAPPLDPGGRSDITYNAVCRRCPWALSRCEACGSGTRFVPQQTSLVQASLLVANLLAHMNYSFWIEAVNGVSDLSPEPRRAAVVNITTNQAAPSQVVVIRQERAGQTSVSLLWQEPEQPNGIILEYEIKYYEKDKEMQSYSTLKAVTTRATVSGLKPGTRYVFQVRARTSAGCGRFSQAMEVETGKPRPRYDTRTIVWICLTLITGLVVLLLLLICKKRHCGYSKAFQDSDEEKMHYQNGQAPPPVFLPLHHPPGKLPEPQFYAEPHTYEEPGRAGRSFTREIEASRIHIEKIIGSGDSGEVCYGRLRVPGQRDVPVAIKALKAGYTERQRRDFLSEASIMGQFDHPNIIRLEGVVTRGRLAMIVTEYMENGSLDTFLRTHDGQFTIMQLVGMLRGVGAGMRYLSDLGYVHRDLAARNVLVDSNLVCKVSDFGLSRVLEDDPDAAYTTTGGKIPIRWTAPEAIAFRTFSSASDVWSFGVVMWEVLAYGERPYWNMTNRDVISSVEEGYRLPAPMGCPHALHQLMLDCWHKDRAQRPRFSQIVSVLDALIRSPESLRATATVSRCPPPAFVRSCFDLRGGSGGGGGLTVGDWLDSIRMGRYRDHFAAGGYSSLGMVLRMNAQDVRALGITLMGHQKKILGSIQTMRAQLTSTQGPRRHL

[9] = biological target: T2, Ephrin type-A receptor 8 (Homo sapiens); settings: at 10 µM
[10] = biological target: T3, Ephrin type-B receptor 1 (Homo sapiens) (UniProt P54762); settings: at 1 µM
T3 sequence (whole entry): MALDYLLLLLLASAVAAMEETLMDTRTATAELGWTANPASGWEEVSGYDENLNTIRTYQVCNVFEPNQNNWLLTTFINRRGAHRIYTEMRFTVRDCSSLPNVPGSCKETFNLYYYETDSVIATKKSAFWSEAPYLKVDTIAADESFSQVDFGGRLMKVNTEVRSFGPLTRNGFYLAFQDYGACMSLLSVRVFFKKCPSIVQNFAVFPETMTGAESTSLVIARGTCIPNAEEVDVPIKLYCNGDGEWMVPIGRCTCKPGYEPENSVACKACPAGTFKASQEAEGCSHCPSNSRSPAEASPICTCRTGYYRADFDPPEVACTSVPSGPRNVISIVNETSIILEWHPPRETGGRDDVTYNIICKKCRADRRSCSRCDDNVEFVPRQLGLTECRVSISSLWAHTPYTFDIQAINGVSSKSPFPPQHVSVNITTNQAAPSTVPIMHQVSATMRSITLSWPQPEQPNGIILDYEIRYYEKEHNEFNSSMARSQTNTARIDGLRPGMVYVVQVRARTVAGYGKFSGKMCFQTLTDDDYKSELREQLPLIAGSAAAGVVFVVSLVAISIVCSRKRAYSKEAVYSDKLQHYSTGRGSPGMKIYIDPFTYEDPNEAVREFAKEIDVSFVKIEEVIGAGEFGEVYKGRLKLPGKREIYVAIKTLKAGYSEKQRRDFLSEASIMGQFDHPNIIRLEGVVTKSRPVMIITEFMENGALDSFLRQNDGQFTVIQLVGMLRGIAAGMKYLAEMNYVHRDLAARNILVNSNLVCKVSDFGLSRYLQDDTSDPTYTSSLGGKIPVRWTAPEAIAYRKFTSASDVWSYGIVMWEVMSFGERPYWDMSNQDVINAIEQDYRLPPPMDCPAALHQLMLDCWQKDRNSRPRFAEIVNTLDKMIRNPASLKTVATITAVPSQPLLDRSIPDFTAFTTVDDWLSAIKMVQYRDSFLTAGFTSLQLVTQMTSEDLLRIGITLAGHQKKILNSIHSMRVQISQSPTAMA

Ephrin type-A receptor 7 (Homo sapiens), sequence (Q15375 28-998 limits assumed): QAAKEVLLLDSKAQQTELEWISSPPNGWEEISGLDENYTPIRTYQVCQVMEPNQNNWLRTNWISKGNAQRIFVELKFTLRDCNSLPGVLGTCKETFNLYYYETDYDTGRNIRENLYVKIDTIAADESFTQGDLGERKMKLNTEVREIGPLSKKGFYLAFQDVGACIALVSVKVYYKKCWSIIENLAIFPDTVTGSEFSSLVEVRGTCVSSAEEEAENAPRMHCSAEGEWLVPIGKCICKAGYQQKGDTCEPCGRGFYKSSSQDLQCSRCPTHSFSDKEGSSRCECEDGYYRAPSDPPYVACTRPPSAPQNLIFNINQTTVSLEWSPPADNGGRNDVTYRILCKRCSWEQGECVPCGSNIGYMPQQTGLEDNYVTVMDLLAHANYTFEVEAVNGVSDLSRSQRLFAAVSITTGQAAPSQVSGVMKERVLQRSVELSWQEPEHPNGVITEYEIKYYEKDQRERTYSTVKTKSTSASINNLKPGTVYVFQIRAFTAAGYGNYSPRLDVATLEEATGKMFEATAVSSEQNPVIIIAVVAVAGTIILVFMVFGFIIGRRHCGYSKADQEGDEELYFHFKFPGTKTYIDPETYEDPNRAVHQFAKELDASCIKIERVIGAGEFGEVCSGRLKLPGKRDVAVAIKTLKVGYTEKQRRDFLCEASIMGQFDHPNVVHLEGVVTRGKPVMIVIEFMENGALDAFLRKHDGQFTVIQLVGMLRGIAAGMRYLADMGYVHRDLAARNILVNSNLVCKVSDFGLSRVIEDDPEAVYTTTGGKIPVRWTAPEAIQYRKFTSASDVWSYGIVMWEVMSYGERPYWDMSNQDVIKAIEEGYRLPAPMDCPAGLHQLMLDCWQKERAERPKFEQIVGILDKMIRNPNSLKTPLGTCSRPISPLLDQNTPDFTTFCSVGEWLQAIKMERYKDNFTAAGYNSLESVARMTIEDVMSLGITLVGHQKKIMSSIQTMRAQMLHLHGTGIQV
Ephrin type-A receptor 5 (Homo sapiens), sequence (P54756 whole entry): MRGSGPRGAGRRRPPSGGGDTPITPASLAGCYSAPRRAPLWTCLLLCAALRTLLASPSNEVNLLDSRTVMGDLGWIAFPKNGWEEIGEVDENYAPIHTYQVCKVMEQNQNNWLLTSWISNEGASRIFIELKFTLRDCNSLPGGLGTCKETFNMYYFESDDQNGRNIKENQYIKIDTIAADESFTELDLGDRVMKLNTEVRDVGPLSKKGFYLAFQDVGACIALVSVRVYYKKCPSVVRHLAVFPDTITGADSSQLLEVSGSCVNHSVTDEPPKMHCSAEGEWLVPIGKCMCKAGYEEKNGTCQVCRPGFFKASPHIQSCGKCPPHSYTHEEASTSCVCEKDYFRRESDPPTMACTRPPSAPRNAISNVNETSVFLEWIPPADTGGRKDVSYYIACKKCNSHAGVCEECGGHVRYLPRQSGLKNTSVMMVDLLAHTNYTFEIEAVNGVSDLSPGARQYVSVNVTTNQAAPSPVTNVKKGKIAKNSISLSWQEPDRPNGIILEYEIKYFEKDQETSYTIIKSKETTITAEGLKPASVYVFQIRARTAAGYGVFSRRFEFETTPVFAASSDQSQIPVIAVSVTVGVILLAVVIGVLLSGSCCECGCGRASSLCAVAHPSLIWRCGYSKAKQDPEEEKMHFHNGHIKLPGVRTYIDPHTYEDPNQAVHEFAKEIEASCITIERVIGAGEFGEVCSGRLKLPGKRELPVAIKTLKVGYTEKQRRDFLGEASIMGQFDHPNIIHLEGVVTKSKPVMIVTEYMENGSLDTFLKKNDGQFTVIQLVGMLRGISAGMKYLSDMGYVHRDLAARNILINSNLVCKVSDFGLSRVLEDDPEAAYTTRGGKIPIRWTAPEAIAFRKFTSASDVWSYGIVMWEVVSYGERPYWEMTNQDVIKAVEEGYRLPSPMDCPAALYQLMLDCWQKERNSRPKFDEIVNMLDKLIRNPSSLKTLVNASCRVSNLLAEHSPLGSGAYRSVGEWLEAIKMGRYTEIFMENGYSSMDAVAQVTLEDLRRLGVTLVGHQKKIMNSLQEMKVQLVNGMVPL
Ephrin type-A receptor 4 (Homo sapiens), sequence (P54764 whole entry): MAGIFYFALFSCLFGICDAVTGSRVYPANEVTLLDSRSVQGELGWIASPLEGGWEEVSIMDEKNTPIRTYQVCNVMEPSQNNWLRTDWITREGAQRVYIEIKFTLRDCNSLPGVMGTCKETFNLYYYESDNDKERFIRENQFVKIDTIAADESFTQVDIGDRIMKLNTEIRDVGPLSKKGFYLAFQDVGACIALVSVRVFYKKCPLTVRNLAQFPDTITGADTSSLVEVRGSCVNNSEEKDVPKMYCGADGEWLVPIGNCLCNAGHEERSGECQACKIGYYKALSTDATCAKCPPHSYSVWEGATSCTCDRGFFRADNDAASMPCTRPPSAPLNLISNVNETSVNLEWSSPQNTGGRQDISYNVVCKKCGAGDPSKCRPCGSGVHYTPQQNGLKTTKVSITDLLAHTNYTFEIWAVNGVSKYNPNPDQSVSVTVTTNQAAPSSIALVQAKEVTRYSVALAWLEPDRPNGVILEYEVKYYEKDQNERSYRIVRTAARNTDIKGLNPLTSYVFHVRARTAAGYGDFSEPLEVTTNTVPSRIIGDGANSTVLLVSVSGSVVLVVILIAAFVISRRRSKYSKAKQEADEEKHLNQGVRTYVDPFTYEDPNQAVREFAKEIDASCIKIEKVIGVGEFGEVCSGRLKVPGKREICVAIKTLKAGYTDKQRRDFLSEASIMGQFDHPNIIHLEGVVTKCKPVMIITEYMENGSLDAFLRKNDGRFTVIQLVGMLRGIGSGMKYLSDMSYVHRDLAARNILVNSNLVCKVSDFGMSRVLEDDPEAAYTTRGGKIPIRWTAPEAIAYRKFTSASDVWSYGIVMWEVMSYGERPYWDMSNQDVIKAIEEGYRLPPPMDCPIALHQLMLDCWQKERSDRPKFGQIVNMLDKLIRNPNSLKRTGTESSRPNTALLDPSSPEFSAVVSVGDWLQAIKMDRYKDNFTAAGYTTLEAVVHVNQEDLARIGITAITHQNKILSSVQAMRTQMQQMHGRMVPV

Which results are given for `COC(=O)[C@@]1(O)C[C@H]2O[C@]1(C)n1c3ccccc3c3c4c(c5c6ccccc6n2c5c31)C(=O)NC4`?
residual activity [1]: 5%; residual activity [2]: 83%; residual activity [3]: 43%; residual activity [4]: 66%; residual activity [5]: 13%; residual activity [6]: 32%; residual activity [7]: 4%; residual activity [8]: 78%; residual activity [9]: 40%; residual activity [10]: 39%
